Laboratory results as given in ChEMBL document CHEMBL2218924, “A broad activity screen in support of a chemogenomic map for kinase signalling research and drug discovery” (Biochem J, 2013).

What follows are compounds tested against T1, Dual specificity mitogen-activated protein kinase kinase 6 (Homo sapiens) (UniProt P52564). Details: at 1 µM.
T1 sequence (whole entry): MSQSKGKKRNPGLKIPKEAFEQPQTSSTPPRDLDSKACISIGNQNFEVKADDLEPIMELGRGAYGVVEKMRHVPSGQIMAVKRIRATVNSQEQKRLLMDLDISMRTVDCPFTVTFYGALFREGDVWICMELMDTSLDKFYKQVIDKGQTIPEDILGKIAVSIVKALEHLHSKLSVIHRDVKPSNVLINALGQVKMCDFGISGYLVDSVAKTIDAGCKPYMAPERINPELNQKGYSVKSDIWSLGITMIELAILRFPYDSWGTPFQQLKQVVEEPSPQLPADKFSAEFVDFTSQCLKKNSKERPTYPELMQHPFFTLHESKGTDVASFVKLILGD

Row | Compound | residual activity
1 | N#C/C(=C(\N)Sc1ccc(N)cc1)c1ccccc1C(F)(F)F | 93%
2 | CO[C@H]1C[C@@H]2CC[C@@H](C)[C@@](O)(O2)C(=O)C(=O)N2CCCC[C@H]2C(=O)O[C@H]([C@H](C)C[C@@H]2CC[C@@H](O)[C@H](OC)C2)CC(=O)[C@H](C)/C=C(\C)[C@@H](O)[C@@H](OC)C(=O)[C@H](C)C[C@H](C)/C=C/C=C/C=C/1C | 93%
3 | Cc1nc(-c2ccccc2)c(-c2ccncc2)o1 | 99%
4 | CC(=O)c1ccc(N2CCOCC2)cc1O | 75%
5 | Cc1nc2cc3nc(-c4cccs4)cnc3cc2n1C | 75%
6 | Nc1n[nH]c2nnc(-c3c(-c4ccccc4)nn4ccccc34)cc12 | 104%
7 | CCN(CC)CCCCN1c2ccccc2Oc2ccc(Cl)cc21 | 99%
8 | Cn1cnc2cc3c(Nc4cccc(Br)c4)ncnc3cc21 | 83%
9 | CO[C@H]1[C@@H](OC)C[C@H](C)[C@@H](OC)C2=CC(=O)C=C(NC(=O)/C(C)=C/C=C/[C@H](OC)[C@@H](OC(N)=O)/C(C)=C/[C@@H]1C)C2=O | 72%
10 | CN(C)c1ccc(/C=C2\C(=O)Nc3ccccc32)cc1 | 97%
11 | COc1ccc(S(=O)(=O)N(CCO)c2ccccc2CN(C)C/C=C/c2ccc(Cl)cc2)cc1 | 99%
12 | O=Nc1c(-c2c(O)[nH]c3ccccc23)[nH]c2ccccc12 | 63%
13 | O=C1NC(=O)/C(=C/c2ccc3c(c2)OC(F)(F)O3)S1 | 72%
14 | COc1cc2ncnc(N3CCN(C(=O)Nc4ccc(Oc5ccccc5)cc4)CC3)c2cc1OC | 87%
15 | Oc1ccc(-c2nc(-c3ccc(F)cc3)c(-c3ccncc3)[nH]2)cc1 | 12%
